The source made the active and inactive calls. How the source made its calls: active means hit-call score of the fitted dose curve at least 0.9, where 1 is the maximum; inactive means score below 0.9.
What was measured:
Conditions in all cases: mRNA level, 48 h; actives raise or lower the signal
[1] = read-out: 3-Hydroxy-3-Methylglutaryl-CoA Synthase 2 (HMGCS2), HMGCS2 (gene 3158); assay: LTEA_HepaRG_HMGCS2: Life Technologies and Expression Analysis (LTEA) Assay for 3-Hydroxy-3-Methylglutaryl-CoA Synthase 2 (HMGCS2) using HepaRG (AID 2283504)
Method in brief: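 Differentiated human HepaRG cells were exposed in duplicate for 48 h in serum-free induction medium to eight concentrations (top 100 uM, half-log steps, 0.5% DMSO). HMGCS2 mRNA was quantified by TaqMan qRT-PCR, normalised to ACTB, GAPDH and POLR2A, then fitted bidirectionally against DMSO.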

[2] = read-out: Intercellular Adhesion Molecule 1 (ICAM1), ICAM1 (gene 3383); assay: LTEA_HepaRG_ICAM1: Life Technologies and Expression Analysis (LTEA) Assay for Intercellular Adhesion Molecule 1 (ICAM1) using HepaRG (AID 2283507)
Method in brief: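 Differentiated HepaRG cells in serum-free induction medium were exposed in duplicate for 48 h to eight half-log concentrations up to 100 uM in 0.5% DMSO. Transcript levels were measured by qRT-PCR normalized to ACTB, GAPDH and POLR2A; bidirectional fits relative to DMSO.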

[3] = read-out: Insulin-like growth factor-binding protein 1 (IGFBP1), IGFBP1 (gene 3484); assay: LTEA_HepaRG_IGFBP1: Life Technologies and Expression Analysis (LTEA) Assay for Insulin-like growth factor-binding protein 1 (IGFBP1) using HepaRG (AID 2283508)
Method in brief: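 Differentiated human HepaRG cells in serum-free induction medium were exposed in duplicate for 48 h to eight concentrations, top 100 uM with half-log dilutions, in 0.5% DMSO. Transcript levels came from qRT-PCR normalised to ACTB, GAPDH and POLR2A, fitted bidirectionally against DMSO.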

[4] = read-out: Interleukin 6 (IL6), IL6 (gene 3569); assay: LTEA_HepaRG_IL6: Life Technologies and Expression Analysis (LTEA) Assay for Interleukin 6 (IL6) using HepaRG (AID 2283509)
Method in brief: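 qRT-PCR read-out of IL6 transcript, normalized to three housekeeping genes, after 48 h chemical exposure of HepaRG cells; 8-point half-log series, top 100 uM, 0.5% DMSO vehicle. Bidirectional curve fitting against DMSO baseline.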

[5] = read-out: Interleukin 6 Receptor (IL6R), IL6R (gene 3570); assay: LTEA_HepaRG_IL6R: Life Technologies and Expression Analysis (LTEA) Assay for Interleukin 6 Receptor (IL6R) using HepaRG (AID 2283510);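 on AC50: TaqMan qRT-PCR signal normalized to ACTB GAPDH and POLR2A housekeeping genes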
Method in brief: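 In this HepaRG screen, test chemicals act on cells for 48 h at up to 100 uM (eight half-log points, duplicate wells). IL6R expression is quantified by qRT-PCR after normalization to ACTB, GAPDH and POLR2A, with DMSO as baseline.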

[6] = read-out: Potassium channel subfamily K member 1 (KCNK1), KCNK1 (gene 3775); assay: LTEA_HepaRG_KCNK1: Life Technologies and Expression Analysis (LTEA) Assay for Potassium channel subfamily K member 1 (KCNK1) using HepaRG (AID 2283511)
Method in brief: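 HepaRG, 48 h exposure, 8-pt half-log series top 100 uM, 0.5% DMSO vehicle, duplicates. Readout: KCNK1 transcript by qRT-PCR (Fluidigm array), housekeeping-normalized; bidirectional curve fit relative to DMSO baseline.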

[7] = read-out: Keratin 19 (KRT19), KRT19 (gene 3880); assay: LTEA_HepaRG_KRT19: Life Technologies and Expression Analysis (LTEA) Assay for Keratin 19 (KRT19) using HepaRG (AID 2283512)
Method in brief: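 Differentiated human HepaRG cells, plated 48 h, were exposed in duplicate for 48 h in serum-free induction medium to eight half-log concentrations up to 100 uM in 0.5% DMSO. KRT19 mRNA was quantified by qRT-PCR, normalized to ACTB, GAPDH and POLR2A, and fitted bidirectionally versus DMSO.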

[8] = read-out: JUN Transcription Factor, JUN (gene 3725); assay: LTEA_HepaRG_JUN: Life Technologies and Expression Analysis (LTEA) Assay for JUN Transcription Factor using HepaRG (AID 2283513)
Method in brief: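 Gene-expression endpoint: JUN mRNA (qRT-PCR, normalized to three reference genes) in HepaRG cultures treated 48 h with chemicals, duplicate wells, 100 uM maximum with half-log dilutions; bidirectional fitting relative to 0.5% DMSO.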

HGF (gene 3082) = assay: LTEA_HepaRG_HGF: Life Technologies and Expression Analysis (LTEA) Assay for Hepatocyte Growth Facto (HGF) using HepaRG (AID 2283505)
Method in brief: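 Differentiated human HepaRG cells in serum-free induction medium were exposed in duplicate for 48 h to eight concentrations (top 100 uM, half-log steps, 0.5% DMSO). HGF mRNA was quantified by qRT-PCR, normalized to ACTB, GAPDH and POLR2A.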

Measured: AC50

CCOP(=O)(SC(C)CC)N1CCSC1=O (stereo unspecified)
active: [1] 21.3 µM
not listed: HGF (gene 3082)
inactive: all other assays above

CCOP(=S)(Oc1cnc(C(C)(C)C)nc1)OC(C)C (stereo unspecified)
active: [1] 14 µM | [5] 25.1 µM
inactive: all other assays above

CCOP(=O)(NC(C)C)Oc1ccc(SC)c(C)c1 (stereo unspecified)
active: [1] 18.8 µM
inactive: all other assays above

COP(=O)(OC)C(O)C(Cl)(Cl)Cl (stereo unspecified)
inactive: all assays above

CC(C)N(C(=O)SCC(Cl)=C(Cl)Cl)C(C)C
inactive: all assays above

CCOC(=O)CC(SP(=O)(OC)OC)C(=O)OCC (stereo unspecified)
inactive: all assays above

Cc1cc(C2CC2)nc(Nc2ccccc2)n1
active: [5] 50 µM | [7] 22.9 µM
inactive: all other assays above

CCCCOC(=O)[C@@H](C)Oc1ccc(Oc2ccc(C#N)cc2F)cc1
active: [1] 25.8 µM
inactive: all other assays above

CNC(=O)ON=C(C)SC
inactive: all assays above

CCc1cccc(C)c1N(C(=O)CCl)C(C)COC (stereo unspecified)
inactive: all assays above

CCC(=O)Nc1ccc(Cl)c(Cl)c1
active: [3] 50 µM | [7] 41.4 µM
inactive: all other assays above

FC(F)C(F)(F)OCC(Cn1cncn1)c1ccc(Cl)cc1Cl (stereo unspecified)
inactive: [5] | [7] | [8]
active: [1] 39.5 µM | HGF (gene 3082) 87.2 µM | [2] 31.9 µM | [3] 31.4 µM | [4] 78.5 µM | [6] 66.8 µM

CCOP(=S)(OCC)Oc1ccc2c(C)c(Cl)c(=O)oc2c1
active: [1] 51.8 µM | [3] 21.5 µM | [7] 29.4 µM
inactive: all other assays above

C#CCC1=C(C)C(OC(=O)C2C(C=C(C)C)C2(C)C)CC1=O (stereo unspecified)
inactive: all assays above

CSc1nc(NC(C)C)nc(NC(C)C)n1
active: [1] 50 µM
inactive: all other assays above

CCOP(=O)(OCC)Oc1cc(C)nc(C(C)C)n1
inactive: all assays above

CC1(C(=O)Nc2ccc(O)c(Cl)c2Cl)CCCCC1
inactive: all assays above

CC(C)=CC1C(C(=O)OCN2C(=O)C3=C(CCCC3)C2=O)C1(C)C (stereo unspecified)
inactive: all assays above
